esBAF inh: SWI/SNF esBAF complex inhibition. mouse ES cells, Bmi1-luciferase knock-in reporter, 24 h; 100% = twice the neutral-well signal. reporter increase, % at 12.5 µM. 350,000 compounds, 2% hits. AID 602393; in the data active means activation above about 40%; inconclusive means no clear call, values can overlap the other calls;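 further: 0% = median of the plate's neutral control wells and 100% = double that signal; a rise in the Bmi1 reporter signal indicates esBAF inhibition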
Wnt bcat act: Wnt/beta-catenin pathway activation; Wnt/beta-catenin reporter cell assay, activator, plate reader; activation, % at 9.35 µM; 300,000 compounds, 1.2% hits; in the data active means activation above about 30%, passing the limit was not always enough; inconclusive means no clear call, values can overlap the other calls;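 further: 0% = neutral control wells and 100% = positive control wells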
MITF TRPM1 HTS: MITF TRPM1 promoter activation in melanoma cells; SK-MEL-5 TRPM1-promoter luciferase, 24 h; % of positive control, neutral wells = 0; activation, % at 12.5 µM; 300,000 compounds, 0.75% hits;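 active means mean activation of at least 80% with every replicate also reaching 80%; inconclusive means mean reaches 80% but some replicate falls short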;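 further: 0% = neutral control wells and 100% = parthenolide positive control wells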
Statin myotox sup: suppressors of simvastatin-induced myotoxicity in C2C12 myotubes | ATP luminescence, 48 h; scaled: DMSO 0, geranylgeraniol control 100 | 330,000 compounds, 0.78% hits | rescue of ATP level, % at 7.49 µM | AID 602340;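 active means mean ATP rescue above about 67%, or every replicate alone reaching that limit, limit read from the data, passing the limit was not always enough; inconclusive means no clear call, values can overlap the other calls; inactive means mean under the limit and some replicate under it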;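 further: myotubes were challenged with 10 µM simvastatin during compound exposure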
Active calls of the source: *; ? = inconclusive; nt = not tested or not shown. Rows were chosen to be rich in hits. Some 3% of all compounds tested hit in one or more screens of this group.

SMILES	esBAF inh	Wnt bcat act	MITF TRPM1 HTS	Statin myotox sup
Cc1c(C(=O)Nc2nnc(C3CC3)s2)oc2ccccc12	52.8*	45.1*	64.8	4.3
Cc1ccc(NC(=O)Nc2ccc3c(c2)N(C)C(=O)CS3)nc1	?	-3.3	?	28.8
COc1cc(SC)ccc1C(=O)NC1CCCCC1	54.1*	10.7	27.2	80.8*
Oc1ccc(/C=N/Nc2nc(-c3cccnc3)nc3ccccc23)c(O)c1	58.1*	0.7	15.7	-10.5
O=c1cc(-c2ccccc2)oc2ccccc12	56.0*	2.1	45.8	19.7
C[C@H](CO)N1C[C@H](C)[C@@H](CN(C)CC2CCOCC2)Oc2ncc(C3=CCCCC3)cc2C1=O	-1.8	nt	nt	-17.2
CC(=O)Nc1ccc(NC(=O)CSc2nc3ccccc3o2)cc1	nt	12.5	-1.1	nt
O=C(Nc1ccccc1)C1=C[C@@H](C2CC2)C[C@@H](OCc2ccc(CO)cc2)O1	59.5*	?	4.7	-0.1
CCC(C)NCC(=O)Nc1ccc(-c2nc3cc(NC(=O)CNC(C)CC)ccc3o2)cc1 (stereo unspecified)	-3.1	-2.1	nt	-13.5
CCC(=O)N[C@H]1CC[C@@H](CC(=O)NCc2ccc(OC)cc2)O[C@H]1CO	0.1	nt	nt	-1.4
CC(=O)c1ccc(S(=O)(=O)N(Cc2cc3cc4c(cc3[nH]c2=O)OCCO4)CC2CCCO2)cc1 (stereo unspecified)	45.6*	9.7	49.5	11.3
O=C(NCCc1ccccc1)c1ccc(Cl)c(S(=O)(=O)N2CCCC2)c1	58.6*	nt	40.1	2.7
COc1ccc(NC(=O)COc2ccccc2)c(OC)c1	50.7*	-3.2	63.3	98.1*
Cc1cccc2c1-c1sc(C(=O)Nc3nccs3)cc1CO2	47.3*	26.9	58.1	-39.9
Cc1cccc(NC(=O)Cn2nnc3sc4c(c3c2=O)CC(C)(C)OC4)c1	nt	-5.5	nt	nt
COc1ccccc1S(=O)(=O)N(C)C[C@@H]1Oc2cc(C#CCC(C)C)ccc2S(=O)(=O)N([C@@H](C)CO)C[C@H]1C	4.7	nt	nt	-63.4
O=C(CN1C(=O)S/C(=C\C=C\c2ccccc2)C1=O)Nc1cccc(O)c1	65.2*	24.4	51.8	6.3
CCOC(=O)c1ccccc1NC(=O)C1COc2ccccc2O1 (stereo unspecified)	-4.2	1.9	2.8	94.3*
CSCCC(NC(=O)c1ccco1)C(=O)NC1CCC(C)CC1 (stereo unspecified)	62.0*	23.6	112.0*	5.6
C[C@@H]1CCCCO[C@@H](CN(C)C(=O)Nc2ccc(F)cc2)[C@@H](C)CN([C@@H](C)CO)C(=O)c2cc(NC(=O)C3CCCCC3)ccc2O1	11.7	nt	nt	nt
CCCNC(=O)Nc1ccc2c(c1)C(=O)N(C)[C@@H]1CC[C@@H](CC(=O)NC3CCC3)O[C@H]1CO2	1.5	nt	nt	-6.5
CCCNC(=O)Nc1ccc2c(c1)C(=O)N(C)C[C@@H](OC)[C@H](C)CN(CCC(F)(F)F)[C@H](C)CO2	3.1	nt	nt	-3.7
O=C(N/N=C/c1ccc(-c2cccc([N+](=O)[O-])c2)o1)c1cccs1	nt	13.6	-10.1	nt
CC(=O)OC12CC3CC(C1)C(=NO)C(C3)C2	2.7	nt	3.5	93.8*
N#Cc1ccc(-c2csc(-c3ccno3)n2)cc1	nt	-0.9	nt	nt
SMILES	esBAF inh	Wnt bcat act	MITF TRPM1 HTS	Statin myotox sup
C[C@H]1CCCCO[C@@H](CN(C)C(=O)Cc2ccccc2)[C@@H](C)CN([C@@H](C)CO)C(=O)c2cc(NS(=O)(=O)c3ccc(Cl)cc3)ccc2O1	11.8	nt	nt	nt
CSc1nc2ccc(NC(=O)c3cc4ccccc4o3)cc2s1	nt	57.6*	53.7	nt
C/C(=N\Nc1ccc(C(=O)O)cc1)c1ccc2c(c1)Nc1ccccc1S2	51.7*	19.6	124.5*	-14.5
O=C(Nc1ccccc1)Nc1nnc(/C=C/c2ccccc2Cl)s1	nt	nt	13.7	nt
CN1C(=O)c2cc(NC(=O)Cc3cccs3)ccc2OC[C@H]2O[C@@H](CC(=O)O)CC[C@H]21	-2.5	nt	nt	10.4
COc1ccc(C(=O)c2sc(Nc3ccccc3)nc2C)cc1	14.6	1.1	20.2	0.4
CCOc1ccc2cc(C#N)c(SCC(=O)N3CCC(C)CC3)nc2c1	-2.3	-5.2	-0.8	-23.0
CNC[C@H]1Oc2c(NC(=O)NC(C)C)cccc2C(=O)N([C@H](C)CO)C[C@@H]1C	2.4	nt	nt	6.5
COc1ccc2nc(/N=C(\N)NC(=O)C(C)(C)C)nc(C)c2c1	47.7*	nt	78.2	4.2
CC(=O)c1c(C)[nH]c(C(=O)Nc2ccc(C)c(C)c2)c1C	84.8*	55.4*	nt	2.1
N/C(=N\OC(=O)c1cccs1)c1ccccc1	18.4	14.5	19.0	19.1
COCCNC(=O)C[C@H]1C[C@@H]2c3cc(NC(=O)c4ccc5c(c4)OCO5)ccc3O[C@@H]2[C@H](CO)O1	-0.6	nt	nt	5.4
CCC(=O)N1CCc2cc(S(=O)(=O)CCC(=O)NCCc3ccccc3)ccc21	-1.8	nt	10.7	3.7
COc1cc(C(=S)N2CCCC2)ccc1OCc1ccc(C)cc1	46.6*	8.6	65.6	-18.4
CCC(C)NC(=O)c1cc(CC(C)C)on1 (stereo unspecified)	53.6*	10.4	nt	8.7
O=C(c1cccnc1)N1C[C@@H]2[C@H](c3ccccc31)[C@H](CO)N2C(=O)Nc1ccccc1F	-4.7	nt	nt	1.3
Cc1ccc(-c2ccc(SCC(=O)NC3CCCC3)nn2)cc1	nt	6.9	28.1	nt
CCOC(=O)c1ccc2ncc(-c3ccccc3)nc2c1	nt	11.9	110.8*	nt
Cc1ccc(-c2cc(C(=O)NC3CCCC3)no2)cc1	39.1	28.7	125.0*	-12.9
COc1ccc(NC(=O)N(C)C[C@@H]2Oc3ccc(NC(=O)NC(C)C)cc3CC(=O)N([C@@H](C)CO)C[C@H]2C)cc1	1.6	nt	nt	-8.0
COc1cc(NC(=O)C(C)C)ccc1NC(=O)c1cc2ccccc2o1	60.0*	12.5	83.9*	-42.7
CNC[C@H]1Oc2ccc(NC(=O)CCN3CCOCC3)cc2C(=O)N([C@@H](C)CO)C[C@H]1C	0.3	nt	nt	-6.1
O=C(C[C@H]1CC[C@H]2[C@@H](COC[C@@H](O)CN2S(=O)(=O)c2cccc(Cl)c2)O1)NCc1ccncn1	1.9	nt	nt	-2.2
COc1ccc(S(=O)(=O)N(C)C[C@H]2Oc3ccc(NS(=O)(=O)c4cccs4)cc3C(=O)N([C@@H](C)CO)C[C@H]2C)cc1	3.8	nt	nt	nt
O=C(O)CC1S/C(=N\N=C2CCCCCCC2)N(c2ccccc2)C1=O (stereo unspecified)	-3.9	-1.0	0.4	-3.4
COc1ccc(NC(=O)N(C)C[C@H]2Oc3ncc(-c4ccc(C#N)cc4)cc3C(=O)N([C@@H](C)CO)C[C@@H]2C)cc1	2.4	nt	nt	9.8
Cc1noc(C)c1NC(=O)N(C)C[C@@H]1Oc2ncc(C#CC3CCCCC3)cc2C(=O)N([C@@H](C)CO)C[C@@H]1C	-5.1	nt	nt	nt
